The nature of assay [1]: A CellTox Green Cytotoxicity Assay to monitor cytotoxicity in HEK293 cells - 40 hour (AID 1224871). Also: nearly all actives have a fitted effect of over 45% in size. In a few lines:
(§1)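 HEK293 cells, 600/well, were preincubated 5 hours and then exposed to compounds at 37 C for up to 40 hours. A cell-impermeant cyanine dye staining dead-cell DNA was read by fluorescence at 0, 8, 16, 24, 32 and 40 h time points.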

The nature of assay [2]: A CellTox Green Cytotoxicity Assay to monitor cytotoxicity in HEK293 cells - 24 hour (AID 1224875). Also: series mostly up to about 77 µM; nearly all actives have a fitted effect of over 45% in size. In a few lines: as §1
Assay [3] can be described thus: A CellTox Green Cytotoxicity Assay to monitor cytotoxicity in HepG2 cells - 16 hour (AID 1224876). Also: nearly all actives have a fitted effect of over 45% in size. In a few lines:
(§2)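 HepG2 cells, 600/well, preincubated 5 h with CellTox Green dye, then exposed to Tox21 compounds in DMSO at 37 C for up to 40 h. Dead-cell DNA fluorescence read at the indicated time point.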

A short description of assay [4]: A CellTox Green Cytotoxicity Assay to monitor cytotoxicity in HepG2 cells - 24 hour (AID 1224878). Also: nearly all actives have a fitted effect of over 45% in size. In a few lines:
as §2

Assay [5] in a line: A CellTox Green Cytotoxicity Assay to monitor cytotoxicity in HepG2 cells - 40 hour (AID 1224879). Also: nearly all actives have a fitted effect of over 40% in size. Summed up:
as §2

Assay [6] can be described thus: qHTS RealTime-Glo MT Cell Viability Assay in HEK293 cells - 16 hour (AID 1224872). Also: nearly all actives have a fitted effect of over 50% in size. Also: potency is read from the fitted curve at half-maximal effect. As to activity change, negative = cytotoxicity: top concentration of the series differs between compounds. In a few lines: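 HEK293 cells were seeded at 600 cells/well together with NanoLuc luciferase and cell-permeant prosubstrate, preincubated 5 h at 37 C/5% CO2, then given compound in DMSO by pintool. Luminescence from viable-cell prosubstrate reduction was read repeatedly over 40 h.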
For orientation: In qHTS, concentration-response curves come from the screen itself.

Assay [7] can be described thus: qHTS RealTime-Glo MT Cell Viability Assay in HepG2 cells - 8 hour (AID 1224873). Also: nearly all actives have a fitted effect of over 55% in size. Summed up:
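HepG2 cells (600/well) mixed with RealTime-Glo MT reagent, settled 5 h at 37 C/5% CO2 before compound addition. Nonlytic NanoLuc luminescence from viable-cell prosubstrate reduction read repeatedly during 40 h treatment at 37 C.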

Assay [8] in a line: qHTS RealTime-Glo MT Cell Viability Assay in HEK293 cells - 40 hour (AID 1224874). Also: nearly all actives have a fitted effect of over 50% in size. Also: potency is read from the fitted curve at half-maximal effect. Particulars: RealTime-Glo luminescence; max response: hits give low values. Summed up:
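600 cells/well were plated with the nonlytic NanoLuc/prosubstrate reagent, pre-incubated 5 h, then given 23 nL of compound in DMSO. Incubation at 37 C for 40 h, with luminescence from viable-cell-reduced substrate read repeatedly from 0 h.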

The nature of assay [9]: qHTS RealTime-Glo MT Cell Viability Assay in HepG2 cells - 32 hour (AID 1224877). Also: nearly all actives have a fitted effect of over 55% in size. In a few lines:
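HepG2 cells were seeded at 600 cells/well together with NanoLuc luciferase and a cell-permeant prosubstrate, preincubated 5 h at 37 C/5% CO2, then pin-dosed with compounds in DMSO. Nonlytic luminescence from viable cells was read at each time point.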

Inconclusive results are not listed. A number with no mark means an inactive call. Active and inactive are the calls of the source. Calls follow the shape of the dose curve; as a rule, active = well fitted curve in the direction sought with a large enough effect in the repeat runs; inconclusive = weak or mixed curves; inactive = no such curve, though single readings can be large; an effect the other way counts as inactive or inconclusive.
% is scaled to controls: 0 for no effect and ±100 for the full control effect.

As to `COCCOC(=O)C1=C(C)NC(C)=C(C(=O)OC(C)C)C1c1cccc([N+](=O)[O-])c1` (configuration not stated), the Potency result in assay [1] and in assay [5] was “inactive” in each case. Besides, the call in assay [2], in [3] and in [4] was inactive.

Consider `CC(C)CC(=O)O`, for which the Potency entry in assay [1], in assay [6] and in assay [5] was “inactive” in each case. Further, the call in [7], in assay [2], in assay [3], in [9] and in [4] was inactive. Further, the max response in assay [8] was 6.56%.

Consider `Cc1cccc2nccnc12`, for which the Potency entry in assay [6] and in assay [5] was “inactive” throughout. Moreover, the compound was classed as inactive in assay [7], in assay [3], in [9] and in [4]. In addition, in [8], the max response was 6.74%.

Take `CC(C)CCCC(C)(C)O`: the Potency entry in assay [1], in [6] and in assay [5] was “inactive” throughout. In addition, the call in assay [7], in assay [2], in assay [3], in [9] and in assay [4] was inactive. Moreover, the max response in assay [8] is -4.36%.

Turning to `C#CC(C)N(C)C(=O)Nc1ccc(Cl)cc1` (configuration not stated), the Potency entry in [1] and in assay [5] was “inactive” each time. The outcome in assay [7], in [2], in assay [3], in assay [9] and in assay [4] was inactive.

As for `Cc1cc(C(C)(C)C)c(O)c(C)c1CC1=NCCN1`, the call in assay [7], in assay [2], in assay [3], in assay [9] and in [4] was inactive. Moreover, the max response in assay [8] was 0.324%. The Potency result in assay [5] is “inactive”.

As for `O=C(O)c1cc(Cl)cc([N+](=O)[O-])c1Cl`, the Potency entry in assay [6] and in [5] was “inactive” each time. The compound was classed as inactive in [7], in assay [2], in [3], in assay [9] and in assay [4]. Moreover, in [8], the max response was 21%.

For `Nc1ncnc(Nc2ccccc2)n1`, the Potency entry in [1], in assay [6] and in assay [5] was “inactive” each time. Besides, the outcome in assay [7], in assay [2], in [3], in assay [9] and in assay [4] was inactive. Besides, the max response in [8] is 3.02%.

On to `COC(=O)C1CC(=O)C(C(=O)OC)CC1=O` (configuration not stated), for which the activity change, negative = cytotoxicity in assay [6] is 7.32% [at 6.97 µM]. The viability change, negative = cytotoxic in [7] was -14.8% [at 6.97 µM]. Moreover, the max response in assay [8] is -0.164%. For the same compound, in [2], the activity change was 2.42% [at 6.97 µM]. The cytotoxicity increase in assay [3] was -5.58% [at 6.97 µM]; in [5], -13.2% [at 6.97 µM]. In addition, in assay [9], the activity change, negative = cytotoxic was 12.6% [at 6.97 µM].

As to `C[Si](C)=O`, the cytotoxicity increase in assay [1] was 12.6% [at 6.97 µM]; in assay [5] it was -11.7% [at 6.97 µM]. Further, the activity change, negative = cytotoxicity in [6] was 2.27% [at 6.97 µM]. In addition, the viability change, negative = cytotoxic in assay [7] was 1.52% [at 6.97 µM]. The max response in assay [8] was 0.522%. Also, the activity change in assay [2] was 9.97% [at 6.97 µM]. For the same compound, in assay [9], the activity change, negative = cytotoxic was 0.305% [at 6.97 µM]. Further, the cytotoxicity in [4] was -4.98% [at 6.97 µM].

In the case of `CCCCCCCC/C=C\CCCCCCCC(=O)OCCCC`, the values for the cytotoxicity increase in assay [1] and in [5] were -33.9% [at 15.8 µM] and -13.9% [at 15.8 µM], respectively. Moreover, in [7], the viability change, negative = cytotoxic is -0.413% [at 15.8 µM]. For the same compound, the activity change in assay [2] was -32.5% [at 15.8 µM]. The activity change, negative = cytotoxic in assay [9] was 6.1% [at 15.8 µM]. Moreover, in assay [4], the cytotoxicity was -11.8% [at 15.8 µM].

In the case of `CCN(CC)CC(=O)Nc1c(C)cccc1C`, the Potency entry in [1] and in assay [5] was “inactive” throughout. In addition, the outcome in [7], in assay [2], in assay [3], in assay [9] and in assay [4] was inactive.

Take `O=C(O)Cc1ccc(Cl)cc1Cl`: in [1], the Potency result is “inactive”. Also, the max response in assay [8] was -0.186%. Also, the compound was classed as inactive in assay [2] and in [9].

Regarding `CC(=O)c1ccc2c(c1)Cc1ccccc1-2`, the Potency result in assay [1], in [6] and in assay [5] was “inactive” throughout. The outcome in assay [7], in assay [2], in assay [3] and in assay [9] was inactive. Further, in [8], the max response is -0.213%.

In the case of `CC1=C(C(=O)O)N2C(=O)[C@@H](NC(=O)[C@H](N)c3ccc(O)cc3)[C@H]2SC1`, the Potency entry in [6] and in [5] was “inactive” each time. Further, the result in assay [7], in assay [2], in [3], in assay [9] and in assay [4] was inactive. The max response in assay [8] is 13.3%.

As for `CCOC(=O)c1ncn2c1CN(C)C(=O)c1cc(F)ccc1-2`, the Potency entry in assay [1], in assay [6] and in assay [5] was “inactive” throughout. Moreover, the outcome in assay [7], in assay [2], in assay [3] and in [9] was inactive. The max response in assay [8] is -10.6%.

For `N[C@@H](CCC(=O)N[C@@H](CS)C(=O)NCC(=O)O)C(=O)O`, the cytotoxicity increase was 2.27% [at 15.8 µM] in assay [1], -10% [at 15.8 µM] in assay [3] and -8.24% [at 15.8 µM] in assay [5]. In addition, the activity change, negative = cytotoxicity in assay [6] was 9.65% [at 15.8 µM]. Moreover, the viability change, negative = cytotoxic in assay [7] was -0.362% [at 15.8 µM]. Further, the max response in assay [8] was 3.69%. Moreover, the activity change in assay [2] is 1.6% [at 15.8 µM]. Besides, the activity change, negative = cytotoxic in assay [9] was 2.09% [at 15.8 µM]. Further, the cytotoxicity in assay [4] is -12.9% [at 15.8 µM].

For `N[C@@H](COP(=O)(O)O)C(=O)O`, the cytotoxicity increase in [1] was -6.71% [at 15.8 µM]; in assay [3], 1.02% [at 15.8 µM]; in assay [5] it was -0.277% [at 15.8 µM]. Further, the activity change, negative = cytotoxicity in [6] is 6.19% [at 15.8 µM]. The viability change, negative = cytotoxic in assay [7] was 0.974% [at 15.8 µM]. In addition, in assay [8], the max response is 7.08%. In [2], the activity change is -7.17% [at 15.8 µM]. Moreover, the activity change, negative = cytotoxic in assay [9] was 1.44% [at 15.8 µM].

`C=C(C)C(=O)OCc1ccccc1`: the Potency result in [1] and in [5] was “inactive” throughout. Besides, the outcome in assay [7], in assay [2] and in assay [9] was inactive. The max response in assay [8] was -7.63%.

With `CCOc1cc([N+](=O)[O-])c(OCC)cc1N1CCOCC1`, the Potency result in assay [1] and in assay [5] was “inactive” in each case. For the same compound, the Potency in assay [6] is 19.5 µM (active); in assay [8] it was 15.5 µM (active). Moreover, the compound was called inactive in [7], in assay [2], in assay [3], in assay [9] and in [4].

On to `CCCC(=O)C(C)=O`, for which the Potency entry in assay [1], in assay [6] and in assay [5] was “inactive” throughout. The compound was classed as inactive in assay [7], in assay [2], in assay [9] and in assay [4]. In addition, in [8], the max response was -1.51%.

For `Cc1[nH]cnc1-c1ccc(Cl)cc1`, the Potency entry in assay [1], in assay [6] and in assay [5] was “inactive” each time. Also, the call in assay [7], in assay [2], in assay [3], in [9] and in assay [4] was inactive. Also, the max response in [8] was -3.17%.

On to `CC(CO)c1ccccc1` (configuration not stated), for which the Potency result in assay [1], in assay [6] and in assay [5] was “inactive” throughout. The call in [7], in [2], in assay [3] and in assay [9] was inactive. In addition, in assay [8], the max response was -0.132%.

As for `CCCCOCCOC(=O)COc1nc(Cl)c(Cl)cc1Cl`, the Potency entry in assay [6] and in assay [5] was “inactive” each time. The max response in [8] is 7.86%. The compound was classed as inactive in assay [2], in assay [3], in assay [9] and in [4].

With `c1ccc2c(c1)ccc1c3ccccc3ccc21`, the Potency entry in assay [6] and in assay [5] was “inactive” throughout. The call in [7], in [2], in assay [3], in [9] and in assay [4] was inactive. Further, the max response in assay [8] was 6.22%.

In the case of `CC(C)(C)c1nnc(NS(=O)(=O)c2ccc(N)cc2)s1`, the Potency result in assay [1] and in assay [5] was “inactive” throughout. For the same compound, the outcome in assay [7], in assay [2], in assay [3], in [9] and in [4] was inactive. The max response in assay [8] is 2.09%.

Turning to `COc1cc2c(cc1OC)[C@@H]1CC(=O)[C@@H](CC(C)C)CN1CC2`, the Potency result in [1] and in assay [5] was “inactive” in each case. For the same compound, the compound was called inactive in [7], in assay [2], in assay [3], in assay [9] and in assay [4]. In addition, the max response in [8] was -11.9%.

`BrCc1cccc(Oc2ccccc2)c1`: the call in assay [7], in assay [2], in assay [3] and in assay [9] was inactive. Also, in [8], the max response was -9.91%.

In the case of `COc1ccc(Br)c(C)c1`, the call in assay [7], in assay [2], in [3], in assay [9] and in [4] was inactive. Besides, the max response in assay [8] is 4.1%. Besides, the Potency entry in assay [5] was “inactive”.

Source of the values: PubChem BioAssay (Tox21).
